Assay [1] concerns Plasmodium falciparum Sir2 (PF13_0152, Sir2A). Put plainly: pfSir2 binders on small-molecule microarrays, primary screen, biochemical, small-molecule microarray, 635 nm fluorescence (AID 1098).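 Note: score merges spot fluorescence intensity with its signal-to-noise ratio.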 Conditions: small-molecule microarray binding, fluorescence 635 nm; higher = more signal.
Assay [2] in a line: small-molecule microarray binders of probe aDKK1, primary screen, biochemical, biotinylated probe, 635/667 nm fluorescence (AID 1099).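 Note: score merges 667nm spot fluorescence with signal to noise across triplicate slides.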 As to conditions: higher = more signal.
Assay [3] is described as follows: small-molecule microarray binders of probe aCHRDL2, primary screen, biochemical, biotinylated probe, 635/667 nm fluorescence (AID 1100). As to conditions: higher = more signal.
Assay [4] is described as follows: splicing luciferase reporter signal modulators, primary screen, spliceosome inhibition project, cell-based, HEK293, splice +/- reporter (AID 1101).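 Note: HEK293 cells carrying a splicing-competent luciferase reporter gene; test concentration not given here.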 As to conditions: luminescence, 24 h, higher = more signal, called active from +8 up or from −8 down. In general terms: In a reporter assay the amount or activity of a reporter protein is the signal.
The target in assay [5] is Fibroblast growth factor 10 (Homo sapiens) (UniProt O15520). The assay is described as follows: FGF10 binders on small-molecule microarrays, primary screen, biochemical, small-molecule microarray, 635 nm fluorescence (AID 1102). Conditions: FGF10 binding, fluorescence 635 nm, higher = more signal.
Chain of Fibroblast growth factor 10 (Homo sapiens) (O15520 whole entry, looked up): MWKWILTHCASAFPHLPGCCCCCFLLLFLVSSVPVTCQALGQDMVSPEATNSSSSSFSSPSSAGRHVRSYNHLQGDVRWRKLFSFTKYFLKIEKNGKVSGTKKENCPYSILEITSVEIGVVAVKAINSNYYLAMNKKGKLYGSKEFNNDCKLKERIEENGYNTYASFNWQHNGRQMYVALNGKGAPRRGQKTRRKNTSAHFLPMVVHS
Assay [6] concerns glycogen synthase kinase-3 (GSK3A per assay name; protocol says GSK3B). Put plainly: GSK3 binders on small-molecule microarrays, primary screen, biochemical, small-molecule microarray, 635 nm fluorescence, GSK3A (AID 1103). Note: the record names both GSK3A and GSK3B. As to conditions: small-molecule microarray binding, fluorescence 635 nm; higher = more signal.
Assay [7] deals with Epidermal growth factor receptor (Homo sapiens) (UniProt P00533). Put plainly: EGFR binders on small-molecule microarrays, primary screen, biochemical, small-molecule microarray, 635 nm fluorescence (AID 1104).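 Note: score merges 667 nm emission intensity with spot signal to noise over triplicate slides.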 As to conditions: EGFR binding, higher = more signal.
Chain of Epidermal growth factor receptor (Homo sapiens) (P00533 whole entry, looked up): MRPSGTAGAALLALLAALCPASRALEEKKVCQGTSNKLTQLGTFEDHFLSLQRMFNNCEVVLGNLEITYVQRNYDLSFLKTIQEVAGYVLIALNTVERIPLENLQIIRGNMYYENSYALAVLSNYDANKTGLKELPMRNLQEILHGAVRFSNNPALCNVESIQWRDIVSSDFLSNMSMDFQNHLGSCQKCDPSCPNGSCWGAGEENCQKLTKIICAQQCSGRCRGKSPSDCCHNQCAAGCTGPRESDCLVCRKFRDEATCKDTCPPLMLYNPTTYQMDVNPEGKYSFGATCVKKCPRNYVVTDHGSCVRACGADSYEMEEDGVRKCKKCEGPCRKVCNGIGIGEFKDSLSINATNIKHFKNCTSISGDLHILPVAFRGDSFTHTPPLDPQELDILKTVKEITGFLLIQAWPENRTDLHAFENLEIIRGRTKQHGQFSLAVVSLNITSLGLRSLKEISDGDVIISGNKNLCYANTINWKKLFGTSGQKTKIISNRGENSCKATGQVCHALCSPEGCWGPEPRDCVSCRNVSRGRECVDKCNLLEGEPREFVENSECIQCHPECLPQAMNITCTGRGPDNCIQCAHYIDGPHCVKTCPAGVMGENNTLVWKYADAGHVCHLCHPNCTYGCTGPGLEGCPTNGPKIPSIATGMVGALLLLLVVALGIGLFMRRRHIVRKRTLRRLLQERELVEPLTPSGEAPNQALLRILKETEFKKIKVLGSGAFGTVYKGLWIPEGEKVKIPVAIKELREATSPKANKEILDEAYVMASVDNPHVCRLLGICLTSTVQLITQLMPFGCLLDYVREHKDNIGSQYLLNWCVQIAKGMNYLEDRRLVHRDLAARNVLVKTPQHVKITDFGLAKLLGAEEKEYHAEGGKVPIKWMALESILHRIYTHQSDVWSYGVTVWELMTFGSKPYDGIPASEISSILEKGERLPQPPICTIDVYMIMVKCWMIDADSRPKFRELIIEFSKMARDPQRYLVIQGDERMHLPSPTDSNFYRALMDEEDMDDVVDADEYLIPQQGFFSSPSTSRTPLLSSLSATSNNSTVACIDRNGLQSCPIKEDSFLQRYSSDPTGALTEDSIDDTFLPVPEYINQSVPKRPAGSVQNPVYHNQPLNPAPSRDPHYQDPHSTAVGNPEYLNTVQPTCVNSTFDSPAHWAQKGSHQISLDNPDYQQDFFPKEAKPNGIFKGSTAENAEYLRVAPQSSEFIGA
The target in assay [8] is Follistatin-related protein 3 (Homo sapiens) (UniProt O95633). Put plainly: FSTL3 binders on small-molecule microarrays, primary screen, biochemical, small-molecule microarray, 635 nm fluorescence (AID 1105).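 Note: score merges emission near 667 nm and signal to noise per printed spot across three slides.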 As to conditions: FSTL3 binding, higher = more signal.
Chain of Follistatin-related protein 3 (Homo sapiens) (O95633 whole entry, looked up): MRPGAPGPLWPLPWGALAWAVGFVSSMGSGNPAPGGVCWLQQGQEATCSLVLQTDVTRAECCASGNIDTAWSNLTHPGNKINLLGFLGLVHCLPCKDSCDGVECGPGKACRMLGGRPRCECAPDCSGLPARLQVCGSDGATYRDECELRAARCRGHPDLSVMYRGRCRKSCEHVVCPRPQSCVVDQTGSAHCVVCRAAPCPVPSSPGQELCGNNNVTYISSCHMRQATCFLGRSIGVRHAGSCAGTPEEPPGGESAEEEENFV
Assay [9] deals with Dickkopf-related protein 1 (Homo sapiens) (UniProt O94907). Put plainly: DKK1 binders on small-molecule microarrays, primary screen, biochemical, small-molecule microarray, 635 nm fluorescence scan (AID 1106).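 Note: score merges emission near 667 nm with signal to noise over three replicate slides.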 As to conditions: DKK1 binding, higher = more signal.
Chain of Dickkopf-related protein 1 (Homo sapiens) (O94907 whole entry, looked up): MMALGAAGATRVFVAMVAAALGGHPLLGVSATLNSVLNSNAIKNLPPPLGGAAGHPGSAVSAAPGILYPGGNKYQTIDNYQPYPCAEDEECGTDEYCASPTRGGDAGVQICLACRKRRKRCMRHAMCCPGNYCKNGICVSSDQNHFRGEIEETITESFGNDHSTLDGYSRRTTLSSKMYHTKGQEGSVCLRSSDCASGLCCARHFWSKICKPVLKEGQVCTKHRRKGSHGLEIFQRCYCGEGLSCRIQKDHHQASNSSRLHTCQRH
The subject of assay [10] is Inhibin beta A chain (activin A). Put plainly: INHBA (activin A) binders on microarrays, primary screen, biochemical, small-molecule microarray, 635 nm fluorescence scan (AID 1107).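 Note: mouse activin A protein probed at 4.33 µg/mL on printed slides; score merges bound-protein fluorescence near 667 nm with spot signal-to-noise.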 As to conditions: small-molecule microarray binding, higher = more signal.
Assay [11] has as its system Human papillomavirus type 1a protein E7 (residues 44-93). Put plainly: HPV1a E7 fragment binders on microarrays, primary screen, biochemical, small-molecule microarray, residues 44-93, 635 nm fluorescence (AID 1108).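 Note: E7 fragment applied at 1 µg/mL in TBST for 1 h at 4 C; score combines spot fluorescence with its signal to noise ratio.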 Conditions: small-molecule microarray binding, fluorescence 635 nm; higher = more signal.
Assay [12] can be described thus: modulators of HCV replicon luciferase signal, primary screen, HCV replication inhibitor project, Huh7 cells, luciferase reporter (AID 1109).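 Note: huh7 hepatoma cells harbouring a luciferase neomycin HCV replicon reporter; luciferase luminescence as measure of HCV replicon replication; test concentration not given here.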 As to conditions: 48 h, higher = more signal. On the technique in general: Replicon systems follow genome replication, usually without infectious particles.
The target in assay [13] is Left-right determination factor 2 (Homo sapiens) (UniProt O00292). Put plainly: LEFTY2 binders on small-molecule microarrays, primary screen, biochemical, small-molecule microarray, 635 nm fluorescence scan (AID 1110). As to conditions: LEFTY2 binding, higher = more signal.
Chain of Left-right determination factor 2 (Homo sapiens) (O00292 whole entry, looked up): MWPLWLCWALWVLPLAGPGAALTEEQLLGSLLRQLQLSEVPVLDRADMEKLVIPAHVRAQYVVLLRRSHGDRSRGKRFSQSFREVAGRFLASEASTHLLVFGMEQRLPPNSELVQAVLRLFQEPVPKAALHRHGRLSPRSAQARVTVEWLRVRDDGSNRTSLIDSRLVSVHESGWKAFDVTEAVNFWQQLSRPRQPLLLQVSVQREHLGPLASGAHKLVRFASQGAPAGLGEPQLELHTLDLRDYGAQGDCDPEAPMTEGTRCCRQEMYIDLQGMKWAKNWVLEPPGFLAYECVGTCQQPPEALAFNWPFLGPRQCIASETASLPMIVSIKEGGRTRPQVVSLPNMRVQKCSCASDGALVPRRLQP
Assay [14] has as its target Calmodulin-1 (Homo sapiens) (UniProt P0DP23). Put plainly: CALM1 binders on microarrays, EGTA buffer, profiling panel, biochemical, small-molecule microarray, Cy5-labelled CALM1 (AID 1111).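 Note: labelled calmodulin applied in Tris saline Tween buffer holding calcium plus EGTA and DTT.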 Conditions: Cy5-CALM1 binding fluorescence, higher = more signal.
For assay [15] the target is unchanged. Put plainly: calcium-bound CALM1 binders on microarrays, profiling panel, artefact control for SMM control-protein annotation, biochemical, small-molecule microarray, Cy5-labelled CALM1, plus calcium (AID 1112).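 Note: score merges spot fluorescence with signal to noise from triplicate slides.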 As to conditions: Cy5-CALM1 binding fluorescence, higher = more signal.
Assay [16] is described as follows: small-molecule microarray binders of probe aWnt5a, primary screen, biochemical, biotinylated probe, 635/667 nm fluorescence (AID 1113).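 Note: score merges 667 nm fluorescence intensity with signal-to-noise per printed feature.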 As to conditions: higher = more signal.
Assay [17] can be described thus: small-molecule microarray binders of probe aShh, primary screen, biochemical, biotinylated probe, 635/667 nm fluorescence (AID 1114).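 Note: probe is biotin-labelled aShh protein from a stem cell growth factor screen; measures binding of labelled protein to compounds printed on the slide; score merges feature fluorescence at 667 nm with signal-to-noise.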 As to conditions: higher = more signal.
Assay [18] can be described thus: small-molecule microarray binders of probe aNog, primary screen, biochemical, biotinylated probe, 635/667 nm fluorescence (AID 1115).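 Note: probe is biotinylated aNog protein used at 0.15 µg/mL for 1 h at 4 C; z-score combines 667 nm fluorescence of each spot with its signal to noise.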 As to conditions: higher = more signal.
Assay [19] concerns the target Torsin-1A-interacting protein 1 (Homo sapiens) (UniProt Q5JTV8). Put plainly: LAP1 binders from COS7 cell lysate, primary screen, small-molecule microarray, 635/667 nm fluorescence (AID 1116). Conditions: COS7-hLAP1 lysate binding, 635 nm fluorescence, higher = more signal.
The target in assay [20] is Alpha-bungarotoxin (Bungarus multicinctus) (UniProt P60615). The assay is described as follows: alpha-bungarotoxin binders on microarray, profiling panel, artefact control for SMM control protein annotation, biochemical, small-molecule microarray, Alexa647 label, 635/667 nm fluorescence (AID 1117). Conditions: alpha-BTX-A647 binding fluorescence, higher = more signal.
Chain of Alpha-bungarotoxin (Bungarus multicinctus) (P60615 whole entry, looked up): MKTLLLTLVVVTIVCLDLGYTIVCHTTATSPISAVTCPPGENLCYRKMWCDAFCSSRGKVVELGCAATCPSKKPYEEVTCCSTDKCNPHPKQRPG

Activity calls are given as the source filed them.

The source of these data is PubChem BioAssay.

Chain of Torsin-1A-interacting protein 1 (Homo sapiens) (Q5JTV8 whole entry, looked up): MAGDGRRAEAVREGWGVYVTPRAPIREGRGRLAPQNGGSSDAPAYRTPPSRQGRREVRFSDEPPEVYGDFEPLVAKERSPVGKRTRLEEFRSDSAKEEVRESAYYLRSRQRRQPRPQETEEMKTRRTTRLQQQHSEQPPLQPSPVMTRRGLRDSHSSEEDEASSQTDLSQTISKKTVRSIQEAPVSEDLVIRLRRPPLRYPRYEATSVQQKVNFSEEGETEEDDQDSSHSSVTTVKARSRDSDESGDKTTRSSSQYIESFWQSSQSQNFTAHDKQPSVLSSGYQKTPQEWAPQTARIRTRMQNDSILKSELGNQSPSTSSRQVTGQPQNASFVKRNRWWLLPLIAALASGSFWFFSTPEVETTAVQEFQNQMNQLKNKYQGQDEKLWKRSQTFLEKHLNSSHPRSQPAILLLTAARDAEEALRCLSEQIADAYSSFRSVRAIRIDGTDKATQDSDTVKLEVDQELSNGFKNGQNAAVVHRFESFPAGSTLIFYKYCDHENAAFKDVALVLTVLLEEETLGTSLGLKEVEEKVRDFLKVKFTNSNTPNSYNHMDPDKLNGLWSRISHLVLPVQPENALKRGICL

For the molecule `CN(C)C(=O)[C@@]1(CCC(=O)OC(C)(C)C)N=C(c2ccc(OCCCO)cc2)O[C@H]1c1ccccc1`, the composite z-score in [1] is 1.75; in [2], 0.559; in [3] it was 0.401; in assay [5], 0.0744; in [6], 0.556; in [7] it was -0.58. The composite z-score is -0.725 in assay [8]; -0.887 in assay [9]; 0.366 in assay [10]; 1.49 in assay [11]; -0.964 in assay [13]; 1.03 in [14]. In addition, the composite z-score is 1 in [15]; 0.0733 in [16]; 0.357 in assay [17]; 0.546 in assay [18]; 1.41 in assay [19]; 0.575 in [20]. For the same molecule, the z-score in [4] is -0.919 (inactive); in assay [12], -1.01.
As to `[N-]=[N+]=NCc1ccccc1C[C@]1(C(=O)O)N=C(c2ccc(OCCCO)cc2)O[C@H]1c1ccccc1CN=[N+]=[N-]`, the composite z-score in assay [1] was 1.07; in assay [2] it was 0.804; in assay [3], 1.01; in [5] it was 0.126; in [6] it was 0.421; in assay [7] it was -0.125. The composite z-score was 0.541 in assay [8]; -0.742 in [9]; 0.458 in assay [10]; 1.43 in [11]; -0.524 in [13]; 1.74 in assay [14]. The composite z-score was 0.411 in [15]; -0.0792 in assay [16]; -0.0146 in [17]; 1.16 in [18]; 0.978 in assay [19]; 1.68 in assay [20]. Besides, the z-score in [4] was -1.17 (inactive); in [12] it was -1.21.
For the molecule `NCCCCCNC(=O)[C@H]1C[C@H]2C(=O)NCC(=O)N2[C@H]1c1cccc(OCCO)c1`, the composite z-score is 1.64 in assay [1]; 0.31 in [2]; 0.284 in [3]; 1.25 in assay [5]; 1.29 in assay [6]; 0.388 in assay [7]. Further, the composite z-score was 0.764 in assay [8]; 0.912 in [9]; -0.0463 in assay [10]; 1.34 in [11]; 0.296 in assay [13]; 0.828 in assay [14]. The composite z-score in assay [15] is 0.8; in assay [16], -0.157; in assay [17], 0.158; in [18], -0.324; in assay [19], 0.86; in assay [20], 1.51. Besides, the z-score in [4] was -0.284 (inactive); in [12] it was -0.786.
`Cc1ccc(S[C@]2(C(=O)NCCN3CCOCC3)CC(=O)N(Cc3cc(C(F)(F)F)cc(C(F)(F)F)c3)[C@@H]2c2ccc(CO)cc2I)cc1`: the composite z-score in assay [1] was 1.4; in [2], 0.104; in assay [3], 0.868; in assay [5], -0.743; in assay [6], -0.799; in [7] it was -0.981. Moreover, the composite z-score was -0.492 in [8]; -1.34 in [9]; 0.551 in assay [10]; 0.105 in [11]; -1.45 in assay [13]; -0.452 in [14]. Also, the composite z-score in assay [15] was 0.492; in assay [16] it was -0.176; in assay [17], -0.331; in assay [18], -0.389; in assay [19] it was -0.604; in assay [20] it was -0.306. In addition, the z-score was -2.04 (inactive) in assay [4] and -1.59 in assay [12].
As to `CC(C)=CCCC(C)=CC(O)C1C=CC2C(=O)N(c3ccccc3)C(=O)C2N1Nc1ccccc1` (stereo not given), the composite z-score was 1.36 in assay [1]; 1.21 in assay [2]; 0.997 in assay [3]; 1.05 in assay [5]; 0.978 in [6]; 0.251 in assay [7]. Further, the composite z-score in assay [8] was 1.38; in assay [9] it was 0.113; in assay [10], 1.06; in assay [11] it was 0.704; in assay [13], 0.12; in assay [14], 2.23. In addition, the composite z-score in assay [15] was determined as 1.18; in [16], 0.139; in assay [17], 0.393; in assay [18], 1.88; in [19] it was 1.03; in assay [20], 2.95. The z-score is 1.18 (inactive) in assay [4] and -0.517 in [12].
Take `COc1cc2c(cc1O)C(C)N(Cc1cccc(OC(F)(F)F)c1)CC2` (stereo not given): the composite z-score in assay [1] is 1.7; in assay [2] it was 0.0376; in [3] it was 0.23; in assay [5], 1.24; in assay [6] it was 0.219; in assay [7] it was -0.425. In addition, the composite z-score in assay [8] is 0.514; in assay [9], 0.188; in assay [10], 0.902; in assay [11], 1.37; in [13], -0.442; in assay [14] it was 0.854. For the same molecule, the composite z-score in [15] is 0.938; in [16], -0.0445; in assay [17], 0.0326; in assay [18], 0.582; in assay [19], 1.67; in [20], 0.514. Also, the results for the z-score in [4] and in [12] were -0.0689 (inactive) and -0.815, respectively.
`O=C1C=CC(=O)[C@@H]2CC(COc3ccccc3)=C3[C@@H](CCc4ccccc4)OB(O)C[C@@H]3[C@H]12`: the composite z-score is 0.403 in assay [1]; -0.339 in assay [2]; -0.523 in assay [3]; 0.545 in assay [5]; 0.34 in assay [6]; 0.515 in assay [7]. In addition, the composite z-score in [8] was 0.887; in assay [9], 1.07; in [10] it was 0.72; in assay [11] it was 0.23; in assay [13], 0.41; in [14], -0.413. Besides, the composite z-score in assay [15] is -1.09; in assay [16] it was -0.0819; in assay [17], 0.0121; in assay [18], -0.175; in assay [19] it was 0.0342; in [20], 0.361. The figures for the z-score in assay [4] and in assay [12] were 2.04 (inactive) and -1.64, respectively.
For the molecule `CC(C)c1ccc(NN2C(C(O)c3cccc(O)c3)C=CC3C(=O)N(c4ccccc4)C(=O)C32)cc1` (stereo not given), the composite z-score in [1] stood at 0.996; in assay [2] it was 0.808; in [3] it was 0.835; in assay [5], 1.39; in [6], 1.27; in assay [7], 0.373. The composite z-score in assay [8] was 1.05; in assay [9] it was -0.0143; in assay [10], -0.251; in [11], 1.43; in [13], -0.136; in [14], 1.93. For the same molecule, the composite z-score in [15] was 0.904; in assay [16], -0.0583; in [17], 0.0588; in assay [18], 1.78; in [19] it was 1.5; in assay [20] it was 1.31. Also, the results for the z-score in assay [4] and in [12] were 0.689 (inactive) and 0.141, respectively.
